Source: PubChem BioAssay AID485341 (National Center for Advancing Translational Sciences (NCATS), 2010)
The whole screen tested about 330,000 compounds, of which about 1,700 (0.52%) were called active. Many of the other results were omitted from the sample, so actives are more common in it than they were. Unmarked numbers belong to inactive results. Calls come from the whole dose curve; as a rule, active = well fitted inhibition curve with a large enough effect; inconclusive = small, poorly fitted or top-dose-only effect; inactive = no such curve, though single readings can be large or run the other way.

Molecular target: Beta-lactamase (Escherichia coli (strain K12)) (UniProt P00811)
Assay: qHTS Inhibitors of AmpC Beta-Lactamase (assay without detergent); note: nearly all actives have a fitted effect of over 20% in size
Settings: AmpC nitrocefin hydrolysis, absorbance 480 nm, 0.0001% Triton; series mostly up to 57.1 µM; activity change, negative = inhibition: at the top concentration
Description: NIH Molecular Libraries Probe Production Network [MLPCN] NIH Chemical Genomics Center [NCGC] Assay Provider: Professor Brian Shoichet, UCSF Assay Overview: This aggregation profiling approach exploits the sensitivity of aggregate formation to detergent. Inhibition of b-lactamase is measured in the presence and absence of 0.01% Triton X-100. This particular assay had the prescence of 0.01% Triton X-100. See Pubchem assay "Promiscuous and Specific Inhibitors of AmpC Beta-Lactamase (assay without detergent)" for related screen. Compounds that inhibit only in the absence of detergent are considered likely promiscuous aggregators. A screen of 1,030 compounds was performed in Brian Shoichet's lab in 96-well format. AmpC activity was measured by following the absorbance at 480 nm. Nitrocefin is a chromogenic substrate: while nitrocefin is yellow (lmax 390 nm), the product of its hydrolysis is red (lmax 486 nm, 17,000 M-1). AmpC beta lactamase was provided by Shoichet Lab, UCSF.
Buffer: 20 mM phosphate buffer, pH 7.0 Triton X-100: No Detergent screen: 0.0001%, Detergent screen: 0.01%. Reagents/Controls: Buffer in columns 3 and 4 as negative control (no enzyme). 5.3 nM AmpC in columns 1, 2, 5-48. Titration of UCSF compound 9 control (from 10 mM, then 1:2) pin-transferred to column 2. Column 1 is neutral (100% activity). Assay Steps: Six uL of reagents were dispensed to 1536-well Greiner black clear bottom plates. Compounds and controls (23 nL) were transferred via Kalypsys PinTool. The plates were incubated for 15 min at room temperature, and then 2 uL of 800 uM solution of nitrocefin was added to start the reaction. The plates were immediately transferred to and read every 20 seconds for 4 min on ViewLux (Perkin-Elmer) High-throughput CCD imager using 480 nm absorbance protocol. During dispense, reagent bottles were kept submerged into 4 deg C water bath. Keywords: NIH Roadmap, MLSCN, MLI, MLSMR, qHTS, NCGC, AmpC Beta-Lactamase, Aggregation
Potency is the fitted concentration of half-maximal effect.

Chain of Beta-lactamase (Escherichia coli (strain K12)) (P00811 whole entry, looked up): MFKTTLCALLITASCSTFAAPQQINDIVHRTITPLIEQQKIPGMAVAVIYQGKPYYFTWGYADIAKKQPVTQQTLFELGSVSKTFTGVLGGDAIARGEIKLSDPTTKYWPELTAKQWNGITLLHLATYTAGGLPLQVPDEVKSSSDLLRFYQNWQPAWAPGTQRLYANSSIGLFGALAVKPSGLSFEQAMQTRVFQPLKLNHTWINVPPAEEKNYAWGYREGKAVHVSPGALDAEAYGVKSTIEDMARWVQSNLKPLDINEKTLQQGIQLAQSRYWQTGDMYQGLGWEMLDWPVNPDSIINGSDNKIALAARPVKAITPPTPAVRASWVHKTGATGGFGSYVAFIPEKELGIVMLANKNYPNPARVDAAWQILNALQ

SMILES | activity change, negative = inhibition [%] | Potency
COc1ccc(C2N3CC(C)(C)CN23)cc1 (stereo unspecified) | -13.2 | –
COc1cccc(OC)c1C(=O)Nc1c(C(=O)N2CCN(c3ccccn3)CC2)oc2ccccc12 | 100 | –
COC(=O)c1ccccc1SC1CC(=O)N(c2cccc(C)c2)C1=O (stereo unspecified) | – | 7.08 µM (active)
O=C(CN1C(=O)/C(=C/c2ccccc2F)Sc2ccccc21)NCc1cccnc1 | 131 | –
CCOC(=O)N1CCN(C(=O)CSc2nc(C)nc3c2c(=O)n(C)c(=O)n3C)CC1 | -9.25 | –
Cc1ccccc1CN1CCNC(=O)C1CC(=O)NCCC1=CCCCC1 (stereo unspecified) | 99.3 | –
CCOc1ccc(-n2cnc3c(=O)[nH]c(N)nc32)cc1 | -18.8 | –
C[C@@H](NC(=O)OC(C)(C)C)c1nnc(S(=O)(=O)Cc2ccccc2)o1 | – | 10 µM (active)
COc1cc(CO)ccc1OCC(=O)Nc1cccc2ccccc12 | – | 14.1 µM (active)
COc1ccc(Cn2c(=S)[nH]c3cc(C(=O)NCCCN4CCOCC4)ccc3c2=O)cc1 | 35.1 | –
CCc1ccc(Oc2nc([N+](=O)[O-])nn2C)cc1 | -10.1 | –
CCOC(=O)N1CCN(Cc2nc3c(c(=O)n(C)c(=O)n3C)n2Cc2ccccc2)CC1 | -89.9 | –
Cc1ccc(NC(=O)CCNC(=O)c2ccc([N+](=O)[O-])cc2)cc1S(=O)(=O)N1CCOCC1 | -16.7 | –
CC(C)N(c1ccccc1)c1ncnc(NCCC(=O)O)c1[N+](=O)[O-] | – | 0.316 µM (active)
CN(C)/N=C/c1cc(Cl)cc([N+](=O)[O-])c1O | -14.3 | –
Cn1c(Cc2csc(N)n2)nnc1SC/C=C/c1ccccc1 | -22.6 | –
S=C(NCCC1=CCCCC1)Nc1ccccc1 | -29.9 | –
CSc1ccccc1NC(=O)c1cc(C2CC2)on1 | -8.82 | –
C=CCNC(=O)COc1coc(CN2CCN(Cc3ccccc3)CC2)cc1=O | 48.1 | –
C=CCn1c(C2CC(=O)N(c3ccc(C)cc3)C2)nc2ccccc21 (stereo unspecified) | 8.29 | –
CCOP(=O)(OCC)C(Nc1ccc([N+](=O)[O-])cc1)c1ccc(Cl)cc1 (stereo unspecified) | 83.3 | –
COc1cccc(NC(=S)N(CCc2c(C)[nH]c3ccccc23)Cc2ccco2)c1 | -26.2 | –
Cc1cccc(N2C(=O)CC(SC(N)=Nc3ccccc3)C2=O)c1 (stereo unspecified) | -10.7 | –
COC(=O)c1cc(C(=O)OC)cc(N2C(=O)CC(N3CCN(c4ccccc4)CC3)C2=O)c1 (stereo unspecified) | 11.2 | –
COc1cccc(-c2coc3cc4oc(=O)c(CC(=O)O)c(C)c4cc23)c1 | -22.6 | –
Cc1cc(C)n(-c2ccc3nncn3n2)n1 | -5.01 | –

SMILES | activity change, negative = inhibition [%] | Potency
COc1ccccc1CNC(=O)COC(=O)CNS(=O)(=O)c1ccc(NC(C)=O)cc1 | -14.1 | –
CC(C)c1ccc(N(C(=O)c2ccco2)C(C(=O)NC2CCCC2)c2cccnc2)cc1 (stereo unspecified) | 30.8 | –
O=C(CN1C(=O)/C(=C\c2ccc(C(F)(F)F)cc2)Sc2ccccc21)NCc1ccco1 | – | 10 µM (active)
CCc1ccccc1NC(=O)CSc1nnc([C@@H](NC(=O)OC(C)(C)C)C(C)CC)o1 (stereo partly specified) | -2.18 | –
O=C(COC(=O)c1ccc(O)cc1O)NNC(=O)c1cccs1 | -14.2 | –
COc1ccccc1NC(=O)COc1ccc(C(=O)OCC(=O)N(C(C)C)C(C)C)cc1OC | 108 | –
O=[N+]([O-])c1cc(Cl)cc(/C=N/NC(=S)Nc2cc(S(=O)(=O)N3CCOCC3)ccc2Cl)c1O | -46.8 | –
CC(OC(=O)CCCOc1ccccc1)C(=O)Nc1ccc(Cl)cn1 (stereo unspecified) | -29.5 | –
CC(C)N(C(=O)CSc1nnc(NC2CC2)s1)c1ccccc1 | -17.1 | –
COc1ccccc1C1SCCN1C(=O)c1ccc([N+](=O)[O-])cc1 (stereo unspecified) | -44.7 | –
Cc1cc2ccccc2n1CCNC(=O)COc1ccc2ccccc2c1 | – | 10 µM (active)
O=C(CN1C(=O)/C(=C\c2ccccc2F)SC1=S)Nc1nc2ccccc2s1 | -33.9 | –
O=C(O)CCCN1C(=O)C2C3c4ccccc4C(c4ccccc43)[C@@H]2C1=O (stereo partly specified) | -5.32 | –
CC(C)c1ccc(Nc2nnc(SCC(=O)c3nnc(-c4ccccc4)o3)s2)cc1 | – | 25.1 µM (active)
COc1ccc(C(C#N)Nc2ccccc2C)cc1 (stereo unspecified) | 12.4 | –
O=C(CCCN1C(=O)/C(=C\c2ccco2)SC1=S)Nc1cccc2ccccc12 | – | 11.2 µM (active)
OCCNCCOc1ccc(Cl)c(Cl)c1 | -15.5 | –
Nn1c(Cc2cccc3ccccc23)nnc1SCC(=O)N1CC(=O)Nc2ccccc21 | 13.7 | –
COc1ccc2[nH]c(C)c(CCN(Cc3cccs3)C(=S)Nc3ccccc3OC)c2c1 | – | 0.501 µM (active)
O=C(CC(NS(=O)(=O)c1ccc(Cl)cc1)c1ccco1)NC1CCCC1 (stereo unspecified) | -46.4 | –
Cc1ccccc1Nc1nnc(SCC(=O)c2cc3ccccc3o2)s1 | -49.2 | –
O=C1CC(=O)N(Cc2ccccc2)C(=O)N1CCCCCCN1C(=O)CC(=O)N(Cc2ccccc2)C1=O | – | 7.08 µM (active)
COc1cccc(NC(=O)COc2cccnc2[N+](=O)[O-])c1 | -40.6 | –
COc1ccc(NS(=O)(=O)c2cc(NC(=O)CC(=O)c3ccc([N+](=O)[O-])cc3)ccc2C)cc1 | – | 15.8 µM (active)
O=C(CCCN1C(=O)/C(=C/c2cccs2)SC1=S)Nc1ccc(O)cc1 | -43.8 | –
CCCc1nc(SCC(=O)N2CCCC2)c2c(=O)n(C)c(=O)n(C)c2n1 | 49.1 | –

SMILES | activity change, negative = inhibition [%] | Potency
CCN(CC)C(=O)C1CCC(C)(C(=O)O)C1(C)C (stereo unspecified) | -16.7 | –
CN(CC(=O)NCC(c1ccccc1)N1CCCC1)S(=O)(=O)c1ccc(Cl)cc1 (stereo unspecified) | 96.8 | –
O=C(COC(=O)c1ccc(NS(=O)(=O)c2cccs2)cc1O)Nc1ccc(F)cc1 | – | 14.1 µM (active)
COc1ccccc1C(=O)Nc1ccc(OCc2nnc3c4ccccc4c(C)nn23)cc1 | 208 | –
C=CCn1c(SCCOc2ccc(OC)cc2)nnc1C(NC(=O)c1ccc(OC)cc1)C(C)C (stereo unspecified) | 3.24 | –
COc1ccc(S(=O)(=O)NC(CC(=O)NCc2ccccc2OC)c2ccco2)cc1 (stereo unspecified) | – | 0.316 µM (active)
Cc1ccc2c(c1)c1ncnc(N3CCc4ccccc4C3)c1n2C | 1.78 | –
COc1ccc(N(CC(=O)Nc2cccc3ccccc23)S(C)(=O)=O)c(OC)c1 | 33.5 | –
O=C(CCCN1C(=O)/C(=C\c2ccccc2)SC1=S)Nc1ccccc1O | – | 11.2 µM (active)
Cc1nn(Cc2ccc(Cl)c(Cl)c2)c(C)c1NC(=O)c1cc(C2CC2)on1 | – | 10 µM (active)
Cc1ccc(C(C)NC(=O)Cn2nc(C)c([N+](=O)[O-])c2C)cc1 (stereo unspecified) | -16.3 | –
Cc1ccc(OCC(=O)NC(C)c2ccccc2)c([N+](=O)[O-])n1 (stereo unspecified) | 7.38 | –
O=C(NC1CCCCC1)c1cc(C2CC2)on1 | -16.9 | –
CN(C)/C=C(/C(=O)c1ccc(Cl)cc1)S(=O)(=O)c1ccccc1 | -15.6 | –
O=C(CC1CCCCC1)NCc1ccco1 | -0.34 | –
Cn1c(=O)c2c(SCC(=O)N3CCOCC3)nc(C3CC3)nc2n(C)c1=O | – | 10 µM (active)
O=C1/C(=C\c2ccccc2Cl)SC(=S)N1CCC(=O)N1CCCc2ccccc21 | -9.24 | –
CC1CN(Cc2nc3c(c(=O)n(C)c(=O)n3C)n2Cc2cccc(Cl)c2)CC(C)O1 (stereo unspecified) | – | 44.7 µM (active)
COc1cc(NC(=S)NNC(=O)CC(C)C)c(OC)cc1Cl | -27 | –
Cc1[nH]c2ccccc2c1CCN(Cc1cccs1)C(=S)NC(C)(C)C | -0.689 | –
COc1cc(Cl)c(S(=O)(=O)N2CCN(Cc3ccc4c(c3)OCO4)CC2)cc1Cl | 3.51 | –
CN(C)/C=C(/C(=O)c1ccccc1)S(=O)(=O)c1ccc(Cl)cc1 | -33.1 | –
Cc1c(NC(=O)CN2C(=O)C(=O)N(Cc3ccccc3)C2=O)c(=O)n(-c2ccccc2)n1C | -15.6 | –
O=C(N/N=C/c1cc(Cl)cc([N+](=O)[O-])c1O)C(O)(c1ccccc1)c1ccccc1 | – | 10 µM (active)
COc1ccc(CCN2C(=O)N(c3ccc(OC)cc3)C(=O)C2CC(=O)Nc2ccc(OC)cc2)cc1 (stereo unspecified) | -11.7 | –
CCC(c1nnc(SCC(=O)NNC(=O)c2ccccc2)n1Cc1ccccc1)N(C)C (stereo unspecified) | 1.21 | –

SMILES | activity change, negative = inhibition [%] | Potency
CC(=O)N/C(=C/c1ccc(OC(F)F)cc1)C(=O)O | -19.8 | –
COC(=O)C(C)NC(=O)COc1ccc2ccccc2c1 (stereo unspecified) | -18.4 | –
COc1ccc(CC2c3cc(OC)c(OC)cc3CC[N+]2(C)CCC(=O)OCCCCCOC(=O)CC[N+]2(C)CCc3cc(OC)c(OC)cc3C2Cc2ccc(OC)c(OC)c2)cc1OC (stereo unspecified) | 145 | –
COc1ccccc1NC(=O)[C@H](COCc1ccccc1)NC(=O)OC(C)(C)C | 0.197 | –
COc1ccc(/C=C2/SC(=O)N(CCCCCC(=O)Nc3ccccc3C(=O)O)C2=S)cc1 | -28.7 | –
CSc1sc(C(=O)NNC(=O)c2ccc(Cl)cc2)c2c1C=CCC2 | -47 | –
COc1cccc(NC(=O)CCc2nnc3ccc(N4CCC(C)CC4)nn23)c1 | 125 | –
O=S(=O)(c1cccc2nonc12)N1CCN(c2cccc(Cl)c2)CC1 | -29.9 | –
O=c1c2ccccc2[nH]c(=S)n1CCN1CCC(=C(c2ccc(F)cc2)c2ccc(F)cc2)CC1 | – | 3.16 µM (active)
Nc1cc(C(F)(F)F)ccc1N1CCOCC1 | -6.49 | –
Cc1cc2ccccc2n1CCC(=O)O | 4.27 | –
C=CCNC(=O)c1csc(-c2ccccc2)n1 | -25.3 | –
COc1ccc(OCCCC(=O)Nc2cccc(S(=O)(=O)N3CCCCCC3)c2)cc1 | -8.29 | –
CCc1ccc(NC(=O)COC(=O)c2cccs2)cc1 | -24.7 | –
CC(=O)c1ccccc1NC(=O)CC1(CC(=O)O)CCCCC1 | -18.6 | –
CN(C)/C=C(/C(=O)c1ccc(F)cc1)S(=O)(=O)c1ccc(F)cc1 | – | 12.6 µM (active)
CCCCn1c(=S)[nH]c2ccccc2c1=O | -26.7 | –
CCN=C1S/C(=C\c2cc(Br)ccc2OCC(=O)OCC)C(=O)N1CC | 3.25 | –
C=CCNC(=O)c1sc(SC)cc1-c1ccc(Cl)cc1 | – | 1 µM (active)
CCN1CCN(CC(=O)c2cc(OC)c(OC)c(OC)c2)CC1 | -9.84 | –
CN1CCN(Cc2nc3c(c(=O)n(C)c(=O)n3C)n2Cc2cccc3ccccc23)CC1 | 19.2 | –
Cc1cccc(N2C(=O)SC(SC(=Nc3ccccc3)Nc3ccccc3)C2=O)c1 (stereo unspecified) | -30.1 | –
COc1ccc(C(=O)CC(=O)C(=O)Nc2cc([N+](=O)[O-])ccc2OC)cc1 | -18.2 | –
